# Screening results deposited in PubChem by National Center for Advancing Translational Sciences (NCATS).
# Sampled rows, rich in hits. Any-hit rate of the full collection: about 9%.
# HPGD block: HPGD (human) dehydrogenase inhibition | AID 894 | purified HPGD, NADH fluorescence kinetic, PGE2 substrate | P15428 | hit rate 4.3% among 150,000 | Potency, µM, inactives show at the highest dose activity change, negative = inhibition, usual class: inhibitors; note: potency is the fitted concentration of half-maximal effect
# Target sequence (P15428 whole entry, looked up): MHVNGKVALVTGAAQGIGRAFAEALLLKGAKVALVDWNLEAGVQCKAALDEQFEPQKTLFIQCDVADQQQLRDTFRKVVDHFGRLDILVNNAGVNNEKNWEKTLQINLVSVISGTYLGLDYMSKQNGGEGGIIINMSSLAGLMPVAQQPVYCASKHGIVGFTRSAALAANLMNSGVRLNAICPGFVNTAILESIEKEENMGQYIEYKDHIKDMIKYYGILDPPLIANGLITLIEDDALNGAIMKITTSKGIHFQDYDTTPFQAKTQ
#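 20 nM HPGD preincubated 15 min at room temperature with compound in 50 mM Tris-HCl pH 8, 0.01% Tween 20. Started with 1 mM NAD+ and 30 uM prostaglandin E2; NADH fluorescence (360/450 nm) read 5 times over 30-s intervals, last minus first.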
# ALDH1A1 block: inhibitors of human aldehyde dehydrogenase 1A1 | Purified ALDH1A1, NADH fluorescence, propionaldehyde substrate | Potency, µM (titrated, usually from 75.3 µM), without a hit: top-dose activity, negative = inhibition, actives largely listed as inhibitors | hit rate 7.3% among 220,000;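 note: potency is the fitted concentration of half-maximal effect; plate controls were no enzyme wells and a reference inhibitor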
# IMPase cell inh: membrane-permeable compound that blocks inositol monophosphatase | P97697 | CHO-M1 cells, IP1 accumulation, HTRF TR-FRET ratio | inhibition (IP1 accumulation), % at 46.1 µM | 120,000 tested, under 10 active | AID 901; active = well fitted curve in the direction sought with a large enough effect in the signal ratio, not every such curve was filed as active; inconclusive = small, poorly fitted or top-dose-only effect, or a change in a side signal; inactive = no such curve, though single readings can be large or run the other way; the % refers to the signal ratio;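 note: cells stimulated with carbachol in lithium chloride buffer; plate controls were DMSO basal wells for no effect and reference inhibitor wells for full effect; higher means more IMPase inhibition seen as more IP1 and lower FRET ratio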
# Target sequence (P97697 whole entry, looked up): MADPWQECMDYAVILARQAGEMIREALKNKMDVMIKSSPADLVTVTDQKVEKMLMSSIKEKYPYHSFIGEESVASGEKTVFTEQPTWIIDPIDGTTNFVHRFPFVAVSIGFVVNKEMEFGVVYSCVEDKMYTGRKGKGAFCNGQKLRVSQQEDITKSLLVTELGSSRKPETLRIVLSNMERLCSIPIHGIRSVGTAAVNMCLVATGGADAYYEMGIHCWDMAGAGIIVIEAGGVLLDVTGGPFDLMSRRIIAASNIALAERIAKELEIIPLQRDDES
#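 Seeded CHO-M1 cells were dosed with compound at up to 46 uM, stimulated with carbachol for 30 min, then lysed in IP-One detection reagents. Higher IP1 lowers the TR-FRET signal.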
# The depositor's hits bear a star; ? = inconclusive; / = no result shown; [ ] = dose if it differs, or a comment. Unless noted, calls come from the whole dose curve; as a rule, active = well fitted inhibition curve with a large enough effect (not every such curve was filed as active); inconclusive = small, poorly fitted or top-dose-only effect, or another doubt; inactive = no such curve, though single readings can be large or run the other way. Unless noted, % is set by controls: 0 for no effect and ±100 for the full control effect.
SMILES,HPGD block,ALDH1A1 block,IMPase cell inh
CC(=O)Nc1ccc(N(C(=O)CNC(=O)c2ccco2)C(C(=O)NCC2CCCO2)c2ccccc2)cc1 (stereo not given),/,-1.0%,/
CN(/N=C/c1ccncc1)c1cnc2ccccc2n1,/,0.6%,/
Cc1ccc(C(=O)O/N=C\c2ccc(N3CCOCC3)c([N+](=O)[O-])c2)cc1,-23.4%,2.24µM*,-0.2
CCOC(=O)C1CCN(C(=O)c2ccc3c(c2)N=C(CC)c2cc(C)ccc2S3)CC1,/,/,17.8
Cc1cccc(CN2CCN(c3nc4nonc4nc3NC3CC3)CC2)c1,/,15.8µM*,/
Cc1ccc(-n2c(C)nc3oc4ccccc4c(=O)c3c2=O)cc1,?,28.2µM*,-18.2
CC(=O)Nc1ccc(C2=NN(CC#N)C(=O)SC2)cc1,-5.0%,0.4%,6.2
O=C(Cn1nc(Cc2cccnc2)c2ccccc2c1=O)NCc1ccc(F)cc1,-2.5%,7.8%,0.2
CCOc1ccc(NC(=O)C(C)Oc2ccccc2C(=O)Nc2cccc(Cl)c2Cl)cc1 (stereo not given),-0.1%,-4.0%,3.2
CC(C)(C)C1=CC(=O)C(=O)C(C(C)(C)C)=C1,3.98µM*,2.82µM*,/
CC(C)Nc1nnc(SC(C)C(=O)NCc2ccc3c(c2)OCO3)s1 (stereo not given),/,6.2%,/
CC1CCCN(C(=S)SCC(=O)O)C1 (stereo not given),-2.3%,6.8%,/
CC(=O)c1ccc(S(=O)(=O)N2CCN(C)CC2)cc1,/,1.5%,/
Cc1ccc(C)n1-c1ccc(C(=O)Nc2ccccc2)cc1,15.8µM*,28.2µM*,/
COc1ccc(OCC(=O)Nn2c(-c3ccc(OC)cc3)nc3ccccc3c2=O)cc1,-12.6%,?,/
CC1CCN(CCCNC(=O)c2ccc3c(=O)n(Cc4ccc(Cl)cc4)c(=S)[nH]c3c2)CC1,/,15.8µM*,/
Cn1c(CSc2ncccn2)nnc1SCC(=O)N1CCCC1,/,-3.2%,/
COC(=O)N/N=C/c1cc(C)n(-c2cccc3ccccc23)c1C,-12.5%,-2.1%,/
CC12CN(C(=S)Nc3ccccc3)CC(C)(CN(C(=S)Nc3ccccc3)C1)C2=O,/,-86.4%,/
CCCn1c(SCC(=O)c2cc(OC)ccc2OC)nnc1-c1ccco1,-10.0%,7.1%,4.7
O=C(/C=C/c1ccco1)N1CCN(c2ccccc2)CC1,0.5%,?,/
COc1cccc(-c2nc(-c3ccccc3)[nH]c(=O)c2C#N)c1,15.8µM*,9.0%,9.7
CCCCN(C)C(=O)c1nc2ccccn2c1CN1CCN(c2ccccn2)CC1,/,-0.8%,/
CC1(C)CC(=O)C(C(C2=C(O)CC(C)(C)CC2=O)c2cccs2)C(=O)C1 (stereo not given),/,-2.8%,1.1
Cc1ccc(C2=NC(=O)/C(=C/c3cc(O)c(O)c(Br)c3)S2)cc1,/,10µM*,/
SMILES,HPGD block,ALDH1A1 block,IMPase cell inh
Cn1cc(NC(=O)OCc2ccc(Cl)cc2)c(C(F)(F)F)n1,/,7.3%,/
CC(=O)NC(c1ccco1)c1ccc2cccnc2c1O (stereo not given),-0.5%,-1.7%,6.7
N#C/C(=N\Nc1ccc(F)cc1)C(=N)N1CCCCC1,-24.6%,28.2µM*,7.5
CCOc1ccc(NS(=O)(=O)c2ccc3c4c(cccc24)C(=O)N3)cc1,/,/,9.1
CCCCCCN,-9.3%,-2.9%,/
Nn1c(-c2ccco2)n[nH]c1=S,-20.4%,-11.0%,1.9
CC(=O)N(C)Cc1ccc(C(=O)CCl)cc1,/,0.708µM*,/
CCN(CC)S(=O)(=O)c1cccc(C(=O)NC(C)C(c2cccs2)N2CCCC2)c1 (stereo not given),/,-10.7%,/
O=C(c1cccc(Br)c1)N1CCN(C(=O)N2CCCCC2)CC1,-0.8%,?,9.4
O=C(O)c1ccc([N+](=O)[O-])c(P(=O)(O)O)c1,-4.6%,0.4%[13.5 µM],/
CC(C)(C)NC(=O)NC(=O)CN1CCN(c2ccc(O)cc2)CC1,/,22.4µM*,/
CC(C)C1=CC2=CCC3[C@@](C)(CCC[C@@]3(C)C(=O)O)C2CC1 (stereo not given in full),-6.9%,-11.7%,/
Fc1ccc(-c2csc(=S)[nH]2)cc1,/,3.55µM*,/
c1ccc(SCCSc2ccccc2)cc1,-11.5%,18.9%,/
O=C(Nc1ccc(N2CCOCC2)cc1)c1cc2ccccc2o1,-24.3%,?,8.0
O=C1CC(c2ccccc2F)C2=C(COC2=O)N1 (stereo not given),/,17.8µM*,/
O=C(c1ccc(F)cc1F)C1CCN(c2ccc([N+](=O)[O-])cn2)CC1,/,20µM*,/
COc1ccccc1C1CC(c2ccccc2)=NN1C(=S)Nc1ccccc1 (stereo not given),/,-1.8%,/
Cc1cccc(NC2=C(NCCO)C(=O)c3ccccc3C2=O)c1,-5.8%,25.1µM*,/
Cc1cc(OCC(=O)c2ccc(Br)cc2)ccc1N1C(=O)CCC1=O,14.1µM*,?,-5.3
CCOc1cc(/C=C(\C#N)C(=O)NCC2CCCO2)ccc1OCC(N)=O (stereo not given),/,-13.9%,/
CC#CCN1c2ccccc2[C@]23C[C@@H](C(=O)OC)N(C(=O)c4ccco4)C2=NC(C(=O)OC)=C(C(=O)OC)[C@H]13,-4.6%,5.8%[13.5 µM],/
CSc1ccccc1C(=O)N1CCc2ccccc2C1,/,1.4%,/
COc1cc(C(C[N+](=O)[O-])c2c(-c3ccccc3)cc3ccccn23)cc(OC)c1OC (stereo not given),?,3.55µM*,13.2
COc1cc(CNC2CCCC2)cc(Cl)c1OCc1ccc(F)cc1,0.0%,17.1%,-1.9[1.84 µM]
SMILES,HPGD block,ALDH1A1 block,IMPase cell inh
O=C(Nc1ccc2c(c1)OCCO2)C1CCN(S(=O)(=O)c2ccc(Br)s2)CC1,-3.6%,?,9.3
Cc1cccc(N=Nc2c(C)[nH]n(C(N)=S)c2=O)c1C,/,17.8µM*,/
Fc1ccc(OCc2nnc(SCCN3CCOCC3)o2)cc1,22.4µM*,-8.5%,2.4
Cn1c(=O)c2c(n(C)c1=O)=NC1(CCCCC1)ON=2,-12.5%,-16.7%,3.2
O=C(Nc1cccc(NC(=O)c2ccccc2[N+](=O)[O-])n1)c1ccccc1[N+](=O)[O-],-10.3%,-16.8%,-1.1
CC(C)CC(OC(=O)c1cccs1)C(=O)NCc1ccco1 (stereo not given),-10.7%,?,2.5
COc1cccc(-c2cc(N)nn2C(=O)Nc2ccc(Cl)cc2)c1,-18.7%,-2.4%,1.2
COc1ccc(N2CC(O)=C(c3nc(-c4ccc(F)cc4)cs3)C2=N)cc1OC,/,-6.7%,/
CC(C)/C=N\NC(=O)CCCCC(=O)N/N=C/C(C)C,-7.3%,-2.2%,-5.1
COc1ccc(S(=O)(=O)N2CCCN(CC(=O)Nc3ccc4c(c3)OCO4)CC2)cc1,-4.5%,?,0.5
Cc1noc(/C=C/N(C)C)c1S(=O)(=O)N(C)CC(=O)N1CCc2ccccc21,-4.7%,3.2%,-10.1
O=C(c1csnn1)N1CCC[C@@]2(CCN(c3ccncc3)C2)C1,-10.2%,-6.4%,/
O=C(O)c1ccc2c(c1)C(=O)N(c1cccc(S(=O)(=O)Nc3cccc(C(F)(F)F)c3)c1)C2=O,/,-10.7%,/
Fc1ccc(Nc2nc3ccccc3s2)cc1,/,0.6%,/
N#CC1=C(N)SC(N)=C(C#N)C1c1ccoc1,28.2µM*,20µM*,?
CC(C)Cc1nnc(NS(=O)(=O)c2ccc(Cl)cc2)s1,-6.2%,?,-8.2
COc1cccc(N2CCN(C3CC(=O)N(c4ccc(C)c(Cl)c4)C3=O)CC2)c1 (stereo not given),-13.7%,?,5.9
